The values that follow come from PubChem BioAssay (NCATS).

Inconclusive results are not listed. Unmarked numbers belong to inactive results. Calls of active or inactive are those of the source. Calls follow the shape of the dose curve; as a rule, active = well fitted curve in the direction sought with a large enough effect; inconclusive = small, poorly fitted or top-dose-only effect, or another doubt; inactive = no such curve, though single readings can be large; an effect the other way counts as inactive or inconclusive.
Potency is read from the fitted curve at half-maximal effect.

For one test, the system named is Zika virus NS2B-NS3 protease. Description: Primary screen GU AMC qHTS for Zika virus inhibitors (AID 1347154). Also: nearly all actives have a fitted effect of over 70% in size.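 As to activity change, negative = inhibition: 0% = no-inhibitor control and -100% = no-enzyme control.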 The following applies: Zika NS2B-NS3 unlinked protease, AMC fluorogenic substrate; series mostly up to 54.1 µM; activity change, negative = inhibition: at the top concentration. The procedure, abridged: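 Fluorogenic AMC-substrate cleavage by noncovalent NS2B-NS3 protease complex (25 nM, pH 8.0 Tris buffer with Tween 20) followed for 15 minutes at room temperature (~20% conversion). Percent inhibition from ex340/em450 signal change, fitted by 4-parameter Hill equation.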
(In qHTS, concentration-response curves come from the screen itself.)
As to `COc1ccccc1N1CCN(CC2CN3C(=O)N(C)c4ccccc4C3=N2)CC1` (stereo unspecified), the “activity change, negative = inhibition” value is 12.6%.

For `O=C(Nc1ccc([N+](=O)[O-])cc1O)Nc1ccccc1Br`, the “activity change, negative = inhibition” value is -4.49%.

As for `CCCCn1c(=O)c2[nH]c(C34CC5CC(CC3C5)C4)nc2n(CCCO)c1=O`, the “activity change, negative = inhibition” value was 2.49%. With `CC(=O)Oc1cc2c(c(C)c1OC(C)=O)CC=C1[C@@]2(C)CC[C@@]2(C)[C@H]3C[C@](C)(C(=O)O)CC[C@]3(C)CC[C@]12C`, the Potency is 13.4 µM (active).

Regarding `CC#CC(=O)Nc1cc2c(Nc3ccc(F)c(Cl)c3)ncnc2cn1`, the “activity change, negative = inhibition” value is -8.03%.

As for `COc1ccc(CCCn2ncc3c2nc(N)n2nc(-c4ccco4)nc32)cc1`, the “activity change, negative = inhibition” value was 8%.

As to `CC(Sc1nc2ccccc2[nH]1)C(=O)NN=Cc1cc(Br)ccc1O` (stereo unspecified), the activity change, negative = inhibition was 1.61% [at 6.83 µM]. As for `CCCCc1nn(-c2ccccc2C(F)(F)F)c(=O)n1Cc1ccc(-c2ccccc2S(=O)(=O)NC(=O)c2sccc2C)cc1`, the Potency is 21.2 µM (active).

As for `C=NC(C(=O)N[C@H]1C(=O)N2C1SC(C)(C)C2C(=O)O)c1ccccc1` (stereo partly specified), the Potency was 26.7 µM (active). For the molecule `O=c1[nH]cnc2c1ncn2C1O[C@H](CO)[C@@H](O)[C@H]1O` (stereo partly specified), the “activity change, negative = inhibition” value is 9.34%. For the molecule `O=C(C1CCCCC1)N(CCN1CCN(c2ccccc2CO)CC1)c1ccccn1`, the “activity change, negative = inhibition” value was 6.58%. Regarding `O=[N+]([O-])c1ccc(CSc2ncnc3c2ncn3C2OC(CO)C(O)C2O)cc1` (stereo unspecified), the “activity change, negative = inhibition” value was -3.11%. `Cn1cnnc1Sc1c([N+](=O)[O-])ncn1C`: the “activity change, negative = inhibition” value is -2.98%. As for `C[C@H](N)CCP(=O)(O)O`, the “activity change, negative = inhibition” value was 8.2%. `CCCCCCCCCCCCCC(=O)N[C@@H](C)[C@H](O)c1ccccc1`: the activity change, negative = inhibition is 10.8% [at 6.83 µM]. On to `CCCCCCCCCCCCCCC[C@@H](O)[C@H](CO)NC(=O)CCCCCCC`, for which the activity change, negative = inhibition was 6.97% [at 6.83 µM].

Turning to `COC(=O)[C@H](CCCN=C(N)N)NC(=O)CCCc1c(-c2ccccc2)[nH]c2c(F)cc(F)cc12`, the “activity change, negative = inhibition” value was 9.45%. For the molecule `O=C1CC2(CCCC2)CC(=O)N1CCCCNCC1COc2ccccc2O1` (stereo unspecified), the “activity change, negative = inhibition” value is 11.4%.

Take `C/C=C1/C(=O)C[C@@H]2[C@H]3CCC4=CC(=O)CC[C@]4(C)[C@@H]3CC[C@]12C`: the “activity change, negative = inhibition” value was 16.5%.

System in another test: not listed separately
In words: ZIKV-mCherry secondary qHTS for Zika virus inhibitors (AID 1347158). As to activity change, negative = inhibition: top concentration of the series differs between compounds. The following applies: Vero cells, ZIKV-mCherry infection imaging, 48-72 h; series mostly up to 49.2 µM; activity change, negative = inhibition: at the top concentration. In outline: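 Vero cells, 5,000/well, plated overnight at 37 °C, then compound added and infected with recombinant ZIKV-mCherry at MOI 1 for 48-72 h. PFA-fixed, Hoechst nuclear stain, high-content imaging; cells with mCherry intensity above 450 RFU scored infected, reported as percent infection.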
With `COc1cc(O)c2c(=O)cc(-c3ccc(OC)c(-c4c(O)cc(O)c5c(=O)cc(-c6ccc(O)cc6)oc45)c3)oc2c1`, the Potency is 11.2 µM (active). `Clc1ccc(-c2nn3c(COc4cc(Cl)c(OCc5nnc6sc(-c7ccc(Cl)cc7)nn56)cc4Cl)nnc3s2)cc1`: the “activity change, negative = inhibition” value is 129% [at 32.6 µM]. Regarding `C[C@@H](NC(=O)c1ccc(Cl)cc1)c1c(-c2ccc(F)cc2)noc1C(=O)O`, the “activity change, negative = inhibition” value was 32.9%. As to `O=C(O)c1ccc(-c2cccc(C(F)(F)F)c2)cc1`, the “activity change, negative = inhibition” value is -1.52% [at 74 µM]. Regarding `O=C(O)c1cccc(-c2cccc(C(F)(F)F)c2)c1`, the “activity change, negative = inhibition” value is -27.4% [at 74 µM].

System in another test: not listed separately
In words: Confirmatory screen NINDS Rhodamine qHTS for Zika virus inhibitors (AID 1347161). Also: nearly all actives have a fitted effect of over 60% in size. Particulars: purified enzyme assay, Rhodamine110 substrate fluorescence, 15 min; series mostly up to 114 µM; activity change, negative = inhibition: at the top concentration. In outline: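 Purified NS2B-NS3 protease with the NS2B hydrophilic domain joined by a flexible linker (25 nM) in 10 mM Tris-HCl pH 8.0, 0.01% Tween 20, preincubated 15 min at RT with compound; Rhodamine110 peptide substrate 1.5 µM; fluorescence change over 15 min; 4-parameter Hill fit.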
In the case of `CC(=O)Oc1cc2c(c(C)c1OC(C)=O)CC=C1[C@@]2(C)CC[C@@]2(C)[C@H]3C[C@](C)(C(=O)O)CC[C@]3(C)CC[C@]12C`, the Potency was 3.49 µM (active). `Clc1ccc(-c2nn3c(COc4cc(Cl)c(OCc5nnc6sc(-c7ccc(Cl)cc7)nn56)cc4Cl)nnc3s2)cc1`: the Potency is 6.31 µM (active). On to `Cc1cc(C)cc(C(=O)N(C)[C@H](Cc2ccc(-c3ccccc3)cc2)C(=O)N[C@@H](Cc2c[nH]c3ccccc23)C(=O)O)c1`, for which the Potency was 1.75 µM (active). Consider `O=C(O)c1c(Sc2ccccc2)c2cc(Cl)ccc2n1Cc1ccc(Cl)cc1`, for which the Potency is 1.24 µM (active). Same read-out and setting: the value for `CC(C)=CCCC1(C)C=Cc2c(O)c3c(c(CC=C(C)C)c2O1)OC12C(=CCCC1C(C)(C)O[C@@]2(C/C=C(\C)C(=O)O)C(=O)O)C3=O` (stereo partly specified) was 1.39 µM (active); that for `CO[C@H]1C[C@@H](O[C@@H]2/C(C)=C/C[C@@H]3C[C@@H](C[C@]4(CC[C@H](C)[C@@H](C5CCCCC5)O4)O3)OC(=O)[C@@H]3C=C(C)/C(=N/O)[C@H]4OC/C(=C\C=C\[C@@H]2C)[C@]43O)O[C@@H](C)[C@H]1O` was 22 µM (active). `CN(C)[C@@H]1C(=O)C(C(=O)NCN2CCCC2)=C(O)[C@@]2(O)C(=O)C3=C(O)c4c(O)cccc4[C@@](C)(O)[C@H]3C[C@@H]12`: the Potency was 1.97 µM (active). Take `Clc1cc(OCc2nnc3sc(Cc4ccccc4)nn23)c(Cl)cc1OCc1nnc2sc(Cc3ccccc3)nn12`: the Potency is 3.55 µM (active).

Consider `O=C(O)c1cc(NCc2cc(O)ccc2O)ccc1O`, for which the Potency is 12.4 µM (active).

The test system of another test is Zika virus NS2B-NS3 protease (linked). In words: 384 well plate NINDS AMC confirmatory qHTS for Zika virus inhibitors (AID 1347163). Also: nearly all actives have a fitted effect of over 50% in size.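 As to activity change, negative = inhibition: linked protease at 5 30 or 60 nM final depending on run; fluorescence of AMC released from Ac-VKTGKR-AMC peptide cleaved by the protease; top concentration of the series differs between compounds; 0% = no-inhibitor control and -100% = no-enzyme control.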 Particulars: Recombinant NS2B-NS3 protease, Ac-VKTGKR-AMC fluorescence; series mostly up to 1 mM; activity change, negative = inhibition: at the top concentration. The procedure, abridged:
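Linked protease 5/30/60 nM final; cpds up to 1 mM final, ~15 min preinc. Substrate Ac-VKTGKR-AMC 30 microM final. RT, dark, 25 min; FI ex 355/em 460; normalized to no-enzyme/no-inhibitor ctrls.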
As to `COc1cc(O)c2c(=O)cc(-c3ccc(OC)c(-c4c(O)cc(O)c5c(=O)cc(-c6ccc(O)cc6)oc45)c3)oc2c1`, the Potency was 35.5 µM (active). Take `CC(=O)Oc1cc2c(c(C)c1OC(C)=O)CC=C1[C@@]2(C)CC[C@@]2(C)[C@H]3C[C@](C)(C(=O)O)CC[C@]3(C)CC[C@]12C`: the Potency is 158 µM (active).

For `Clc1ccc(-c2nn3c(COc4cc(Cl)c(OCc5nnc6sc(-c7ccc(Cl)cc7)nn56)cc4Cl)nnc3s2)cc1`, the Potency is 14.1 µM (active). Take `Cc1cc(C)cc(C(=O)N(C)[C@H](Cc2ccc(-c3ccccc3)cc2)C(=O)N[C@@H](Cc2c[nH]c3ccccc23)C(=O)O)c1`: the Potency is 158 µM (active). As for `O=C(O)c1c(Sc2ccccc2)c2cc(Cl)ccc2n1Cc1ccc(Cl)cc1`, the Potency was 126 µM (active). In the case of `CC(C)=CCCC1(C)C=Cc2c(O)c3c(c(CC=C(C)C)c2O1)OC12C(=CCCC1C(C)(C)O[C@@]2(C/C=C(\C)C(=O)O)C(=O)O)C3=O` (stereo partly specified), the Potency is 158 µM (active).

In the case of `Clc1cc(OCc2nnc3sc(Cc4ccccc4)nn23)c(Cl)cc1OCc1nnc2sc(Cc3ccccc3)nn12`, the Potency is 28.2 µM (active). For the molecule `O=C(O)c1cc(NCc2cc(O)ccc2O)ccc1O`, the “activity change, negative = inhibition” value was 87.7% [at 316 µM].
